Experimental data taken from PubChem BioAssay (NCATS).
Results filed as inconclusive are left out. Calls of active or inactive are those of the source. Calls come from the whole dose curve; as a rule, active = well fitted curve in the direction sought with a large enough effect; inconclusive = small, poorly fitted or top-dose-only effect, or another doubt; inactive = no such curve, though single readings can be large; an effect the other way counts as inactive or inconclusive.

Legend:
[1] = target: Rap guanine nucleotide exchange factor 3 (Homo sapiens) (UniProt O95398); test: Confirmatory qHTS for agonist of cAMP-regulated guanine nucleotide exchange factor 3 (EPAC1) (AID 1645881);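 note: EPAC1 catalysed release of BODIPY-GDP from Rap1B seen as fluorescence loss; 100% = effect of cAMP agonist control; nearly all actives have a fitted effect of over 75% in size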
Rap guanine nucleotide exchange factor 3 (Homo sapiens), sequence (O95398 whole entry, looked up): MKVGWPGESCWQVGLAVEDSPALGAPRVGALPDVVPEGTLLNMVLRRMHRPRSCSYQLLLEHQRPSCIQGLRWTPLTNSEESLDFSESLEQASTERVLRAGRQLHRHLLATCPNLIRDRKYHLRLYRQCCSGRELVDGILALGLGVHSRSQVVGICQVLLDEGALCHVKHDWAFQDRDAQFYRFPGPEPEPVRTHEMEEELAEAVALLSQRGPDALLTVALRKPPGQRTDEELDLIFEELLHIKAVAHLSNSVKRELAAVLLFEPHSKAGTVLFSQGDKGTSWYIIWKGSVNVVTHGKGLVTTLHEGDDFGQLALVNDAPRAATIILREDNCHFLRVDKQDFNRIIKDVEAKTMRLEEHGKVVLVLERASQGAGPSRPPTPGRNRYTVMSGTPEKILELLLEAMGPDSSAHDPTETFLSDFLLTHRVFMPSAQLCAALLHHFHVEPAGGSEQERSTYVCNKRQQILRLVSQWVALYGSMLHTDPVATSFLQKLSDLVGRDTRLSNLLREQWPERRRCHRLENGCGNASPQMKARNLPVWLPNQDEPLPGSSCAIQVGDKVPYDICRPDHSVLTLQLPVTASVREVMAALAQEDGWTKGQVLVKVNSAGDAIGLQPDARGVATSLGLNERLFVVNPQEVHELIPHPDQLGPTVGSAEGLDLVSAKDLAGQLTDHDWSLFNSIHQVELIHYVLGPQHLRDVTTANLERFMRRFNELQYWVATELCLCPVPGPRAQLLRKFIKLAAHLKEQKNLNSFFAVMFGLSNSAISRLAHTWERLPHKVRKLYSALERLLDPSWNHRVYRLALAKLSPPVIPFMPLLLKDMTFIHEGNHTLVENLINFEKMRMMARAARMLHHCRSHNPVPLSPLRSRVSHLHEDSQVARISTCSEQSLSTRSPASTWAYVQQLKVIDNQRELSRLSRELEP

[2] = target: Rap guanine nucleotide exchange factor 4 (Homo sapiens) (UniProt Q8WZA2); test: Confirmatory qHTS for agonist of cAMP-regulated guanine nucleotide exchange factor 4 (EPAC2) (AID 1645884);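 note: nucleotide exchange releases bodipy-GDP from Rap1 and this lowers its fluorescence; % is set by controls: 0 for no effect and ±100 for the full control effect; nearly all actives have a fitted effect of over 65% in size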
Rap guanine nucleotide exchange factor 4 (Homo sapiens), sequence (Q8WZA2 whole entry, looked up): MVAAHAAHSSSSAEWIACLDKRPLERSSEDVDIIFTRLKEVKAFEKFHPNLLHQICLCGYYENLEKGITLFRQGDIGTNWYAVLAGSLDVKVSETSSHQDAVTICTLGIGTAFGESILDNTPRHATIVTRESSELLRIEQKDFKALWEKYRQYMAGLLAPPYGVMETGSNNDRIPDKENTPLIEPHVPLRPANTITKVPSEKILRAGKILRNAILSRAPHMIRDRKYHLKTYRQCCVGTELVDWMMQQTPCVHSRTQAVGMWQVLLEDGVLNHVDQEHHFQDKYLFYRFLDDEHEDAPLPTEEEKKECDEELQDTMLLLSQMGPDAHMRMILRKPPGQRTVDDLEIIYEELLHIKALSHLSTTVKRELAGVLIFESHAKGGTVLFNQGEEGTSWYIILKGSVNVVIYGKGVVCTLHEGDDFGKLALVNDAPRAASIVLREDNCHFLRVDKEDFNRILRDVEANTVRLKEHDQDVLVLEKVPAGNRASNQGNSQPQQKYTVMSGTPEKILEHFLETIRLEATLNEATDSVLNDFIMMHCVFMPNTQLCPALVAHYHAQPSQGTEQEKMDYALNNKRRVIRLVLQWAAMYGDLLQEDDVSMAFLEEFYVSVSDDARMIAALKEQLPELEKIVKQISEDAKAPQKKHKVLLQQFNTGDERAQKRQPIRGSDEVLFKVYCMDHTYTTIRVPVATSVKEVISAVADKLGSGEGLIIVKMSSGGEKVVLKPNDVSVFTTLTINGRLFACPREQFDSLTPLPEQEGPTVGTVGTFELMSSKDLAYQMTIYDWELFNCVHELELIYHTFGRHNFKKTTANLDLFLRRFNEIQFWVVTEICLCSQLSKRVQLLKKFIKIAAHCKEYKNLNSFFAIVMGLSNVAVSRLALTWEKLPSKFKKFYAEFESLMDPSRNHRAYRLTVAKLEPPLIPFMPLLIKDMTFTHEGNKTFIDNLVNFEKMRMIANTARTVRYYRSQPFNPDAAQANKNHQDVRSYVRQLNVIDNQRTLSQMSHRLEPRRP

[3] = target: Rap guanine nucleotide exchange factor 4 (Homo sapiens) (UniProt Q8WZA2); test: Confirmatory qHTS for antagonist of cAMP-regulated guanine nucleotide exchange factor 4 (EPAC2) (AID 1645885); note: % is set by controls: 0 for no effect and ±100 for the full control effect; nearly all actives have a fitted effect of over 25% in size
[4] = target: Rap guanine nucleotide exchange factor 3 (Homo sapiens) (UniProt O95398); test: Counterscreen qHTS for antagonist of cAMP-regulated guanine nucleotide exchange factor 3 (EPAC1) (AID 1645888);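 note: fluorescence loss as bound BODIPY-GDP is released from Rap1B; % of control where 0% means no effect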
Outline: (§1)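 Rap1B-BODIPY-GDP 250 nM + GDP 50 uM; cpds 7-pt, final 9.74 nM–152 uM (activator mode) or from 7.32 nM upwards (inhibitor mode); RT; FI 480/540 nm at 5 and 30 min, then ± cAMP, reread.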

[5] = target: Rap guanine nucleotide exchange factor 3 (Homo sapiens) (UniProt O95398); test: Counterscreen qHTS for agonist of cAMP-regulated guanine nucleotide exchange factor 3 (EPAC1) (AID 1645889); note: % of control where 0% means no effect; nearly all actives have a fitted effect of over 40% in size
Outline: as §1

CS(=O)(=O)c1ccc(C(=O)OCc2nnc(-c3ccccc3)o2)cc1[N+](=O)[O-]
inactive: Potency [1] | Potency [2] | Potency [3] | Potency [4] | Potency [5]

O=C(Nc1nc2ccccc2[nH]1)C1CCN(S(=O)(=O)c2cccs2)CC1
inactive: Potency [1] | Potency [2] | Potency [3] | Potency [4] | Potency [5]

CCN(CC)c1ccc(/C=C2/C(=O)c3ccc(C(=O)O)cc3C2=O)cc1
inactive: Potency [1] | activation [2] 4.11% [at 17.1 µM, percent relative to cAMP agonist control] | Potency [3] | activity change, negative = inhibition [4] 8.07% [at 30.8 µM] | activation [5] 9.24% [at 30.8 µM]

Cc1nn(-c2ccccc2)c(C)c1-c1cc(C(=O)N/N=C/c2ccc(O)cc2)[nH]n1
inactive: Potency [1] | activation [2] -7.34% [at 17.1 µM, percent relative to cAMP agonist control] | Potency [3] | activity change, negative = inhibition [4] -7.56% [at 30.8 µM] | activation [5] 9.11% [at 30.8 µM]

CC(=Cc1ccccc1)C=C1SC(=S)N(CCCC(=O)Nc2ccc(C(=O)O)cc2)C1=O
inactive: Potency [1] | Potency [2] | Potency [3] | Potency [4] | Potency [5]
